The list is not random: actives were taken first. Their share in the collection is about 6.5%.
FMDV inh: High Throughput Screening for Foot and Mouth Disease Virus Antivirals | Potency, µM (titrated, usually from 57.9 µM), hits mostly inhibitors | FMDV antiviral cell-based qHTS | 410,000 compounds, 1.2% hits; calls by dose curve; tested in HEK293T cells; also: read-out not given here; nearly all actives have a fitted effect of over 45% in size
LASV entry inh: qHTS for Inhibitors of binding or entry into cells for Lassa Virus; Lassa virus pseudotype entry inhibition, cell reporter; Potency, µM (highest dose often 37.9 µM), actives largely listed as inhibitors; 300,000 compounds, 1.2% hits; calls by dose curve; tested in HEK293 cells; also: nearly all actives have a fitted effect of over 50% in size
VACV mCherry inh: qHTS for Stage-Specific Inhibitors of Vaccinia Orthopoxvirus: mCherry Reporter Primary qHTS | AID 720579, 2013 | Vaccinia virus mCherry reporter infection, fluorescence | 310,000 compounds, 0.63% hits | Potency, µM (series often up to 36.5 µM), most hits filed as inhibitors; calls by dose curve; tested in A549 cells; also: nearly all actives have a fitted effect of over 35% in size
HCMV antiviral: qHTS Assay for inhibitors of the human cytomegalovirus (HCMV); AID 1259415, 2018; HFF cells, HCMV-luciferase reporter, 72 h; active compounds read low; 410,000 compounds, 4.5% hits; activity change, negative = inhibition, % at 57.5 µM; in the data active = activity change below about -60%; inconclusive = no clear call, values can overlap the other calls; inactive = above about -39%
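Screen run at 2 compound doses on HFFs infected with reporter HCMV, MOI 1 PFU/cell. Luciferase activity from cell lysates at 72 h post infection gave inhibition relative to buffer-only and Salinomycin wells.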
MARV entry inh: qHTS for inhibitors of binding or entry into cells for Marburg Virus; Marburg virus pseudotyped entry inhibition, cell reporter; Potency, µM (series often up to 37.8 µM), actives largely listed as inhibitors; 300,000 compounds, 1.8% hits; calls by dose curve; tested in HEK293 cells
VACV Venus inh: qHTS for Stage-Specific Inhibitors of Vaccinia Orthopoxvirus: Venus Reporter Primary qHTS. AID 720580, 2013. 330,000 compounds, 0.46% hits. Vaccinia virus Venus reporter expression, fluorescence. Potency, µM (highest dose often 36.5 µM), actives largely listed as inhibitors; calls by dose curve; tested in A549 cells; also: nearly all actives have a fitted effect of over 30% in size
A number is an active result; - = inactive; ? = inconclusive; . = no result given; ! = not active in a repeat; [ ] = remark or other dose.

SMILES | FMDV inh | LASV entry inh | VACV mCherry inh | HCMV antiviral | MARV entry inh | VACV Venus inh
O=C(CSc1nc2scc(-c3ccco3)c2c(=O)n1-c1ccccc1)N1CCOCC1 | - | 4.1µM | . | - | ? | .
CC/C(=C\c1oc2cc3ccccc3cc2[n+]1CC)Nc1ccccc1 | 22µM | ? | ? | ? | - | ?
COc1ccccc1N1CCN(C(=O)CSc2nnc3n2C(C)(C)Cc2ccccc2-3)CC1 | 16µM | ? | - | -92 | ? | ?
COc1ccc(C/C(N)=N/n2cnnc2)cc1 | . | - | - | ? | - | -
COc1ccc(C2=NCC(=O)N(CC(=O)NCc3ccco3)c3sc4c(c32)CCCC4)cc1 | . | - | - | - | ? | -
Oc1ccc(N2CCN(c3ncnc4sc5c(c34)CCC5)CC2)cc1 | ? | - | ? | -82.4 | ? | -
COc1ccccc1N1CCN(C(c2ccc(Cl)cc2)c2nnnn2C(C)(C)C)CC1 (stereo not given) | ? | ? | . | -66 | ? | -
Cc1ccc([C@H]2C[C@]34CN(Cc5ccccc5)S(=O)(=O)[C@H]3C[C@H]2O4)cc1 | . | . | . | -88.4 | . | .
COc1ccccc1NC(=O)COc1ccc(Br)cc1CNC1CCCC1 | - | . | - | - | 5.6µM | -
COc1ccccc1C1CC(c2ccc(Br)cc2)=NN1C(=O)c1cccnc1 (stereo not given) | 32µM | ? | - | - | - | ?
Cc1ccccc1OCC(=O)Nc1ccc(C(=O)Nc2ccccc2C(=O)O)cc1 | - | - | - | -70 | - | -
COc1cccc(-c2nnc3n2N=C(C(C)(C)C)CS3)c1 | - | - | . | -98 | - | .
Cc1cc(C)c(S(=O)(=O)N2CCCCC2CCNC(=O)C(=O)NC2CC2)c(C)c1 (stereo not given) | - | 0.891µM | ? | . | ? | -
Cc1ccc(NC(=O)Cn2nnc(-c3ccccc3NC(=O)c3cccs3)n2)cc1 | - | 0.58µM | - | ? | ? | ?
CCCCOC(=O)c1ccc(NC(=O)/C(C#N)=C/c2ccc(-c3ccccc3)o2)cc1 | - | - | - | - | . | -
COc1ccc(/C=N/Nc2ccc(C(=O)O)cc2)cc1OC | ? | . | . | - | . | .
O=C(N/N=C(\c1ccccc1)c1cccnc1)c1ccc(O)cc1 | - | - | - | - | - | -
COc1ccc(N(CC(=O)N2CCc3ccccc3C2)S(=O)(=O)c2ccccc2)cc1 | - | - | - | - | ? | -
COc1ccccc1CNc1nc(NCc2ccccc2F)c2sccc2n1 | 28µM | . | - | . | . | -
CCn1c(C(=O)N2CCCC(C(=O)N3CCN(c4ccccc4)CC3)C2)cc2sccc21 (stereo not given) | - | . | - | - | ? | -
CC(C)C(=O)NC1CC(=O)N(c2ccc3c(c2)OCCO3)C1 (stereo not given) | - | - | - | - | . | -
CN(C(=O)CSc1nc2ccc(NC(=O)c3ccccc3F)cc2s1)c1ccccc1 | 39.8µM | ? | - | - | ? | ?
COc1ccc(CCNC(=S)Nc2cccc3ccccc23)cc1 | - | - | - | - | - | -
O=C(Nc1ccc2ccccc2c1)C(C1CC1)n1c(=O)c(-c2cc3ccccc3[nH]2)nc2ccccc21 (stereo not given) | - | . | ? | - | . | -
O=C(NCc1ccccn1)c1cc(-c2ccccc2)nc2ccccc12 | - | - | - | - | - | -
SMILES | FMDV inh | LASV entry inh | VACV mCherry inh | HCMV antiviral | MARV entry inh | VACV Venus inh
Cc1ccc(NC(=O)CSc2nc(-c3cccs3)nc3cc(=O)[nH]n23)cc1 | - | - | - | - | . | -
COc1ccc(CCNc2nc3cc(OC)c(OC)cc3c3nc(-c4ccccc4)nn23)cc1OC | 4.47µM | . | - | - | - | -
Cc1nn(-c2ccccn2)c2c1C(=O)C(Br)CC2 (stereo not given) | 32µM | - | - | . | ? | -
Cc1cc(/C=N/n2cnnc2)c(C)n1-c1ccc(OCc2ccc(F)cc2)cc1 | . | ? | - | -86.3 | ? | -
Cn1ncc2c(N3CCC(Cc4ccccc4)CC3)ncnc21 | 20µM | - | - | ? | - | -
COc1cccc(C=Nc2ccccc2C#N)c1O | - | - | - | - | - | -
COCc1c(C(=O)N2CCCCCC2)cnn1-c1nccc(-c2cccs2)n1 | - | . | - | . | . | -
C=CCN1CC(COCc2ccccc2)OCCS1(=O)=O (stereo not given) | . | . | . | - | . | .
Cc1noc(C)c1COC(=O)c1cccc(S(=O)(=O)N2CCCCCC2)c1 | ? | ? | ? | - | 8.91µM | ?
O=C(CCl)N=c1sccn1Cc1ccccc1Cl | ? | ? | - | -91 | ? | -
CCc1cccc2c(C(O)c3c[nH]c4ccccc34)c[nH]c12 (stereo not given) | . | . | - | . | . | -
CCc1nc(SCc2ccc(OCC(C)C)cc2)n[nH]1 | - | ? | - | ? | 7.9µM | -
Cn1c2c(c(=O)n(C)c1=O)[C@](NC(=O)c1cccs1)(C(F)(F)F)C(=O)N2 | . | . | . | . | - | .
COCCCN1C(=O)c2oc3ccccc3c(=O)c2C12C(=O)N(C)c1ccccc12 (stereo not given) | - | - | - | - | - | -
COCOc1cc(O)c2c(=O)c(OCOC)c(-c3ccc(OCOC)c(OCOC)c3)oc2c1 | - | . | - | -71 | . | -
Cc1ccc(CSCC(=O)N2CCN(c3ccc(F)cc3)CC2)cc1 | - | ? | - | -66! | - | -
Cc1cc(C)cc(NC(=O)Cn2c(=O)oc3cc(S(=O)(=O)N4CCCC4)ccc32)c1 | - | - | - | - | - | -
NC(=O)CSc1nnc(-c2cc(-c3cccs3)nc3ccccc23)o1 | - | - | ? | - | - | 1.6µM
Cc1ccc(-c2nc(-c3ccccn3)no2)cc1 | 2.8µM | 0.32µM | - | -91 | 1.1µM | -
Nc1ncnc2c1ncn2[C@@H]1O[C@H](CNC(=O)OC[C@@H](N)Cc2ccccc2)[C@@H](O)[C@H]1O | - | . | - | - | . | -
C/C(CC(=O)Nc1ccc([N+](=O)[O-])cc1)=N\NC(=O)c1ccccc1[N+](=O)[O-] | - | - | - | - | - | -
O=C(NCc1ccccc1CN1CCCC1)c1ccc(S(=O)(=O)Nc2ccccc2F)cc1 | - | . | ? | -75.4 | . | -
CC(=O)[C@H]1CC[C@H]2[C@@H]3CC=C4C[C@@H](OS(=O)(=O)O)CC[C@]4(C)[C@H]3CC[C@]12C | - | . | - | -71 | . | -
COc1ccc(NC(=O)N(C)C[C@H]2OCc3cnnn3CCCC(=O)N([C@H](C)CO)C[C@@H]2C)c(OC)c1 | . | . | . | - | . | .
Cc1ccc(NC(=O)c2cc3c(=O)n(Cc4cccnc4)ccc3nc2C)cc1F | - | - | - | - | . | -
CN(C(=O)CSc1nncn2c1cc1occc12)c1ccccc1 | - | - | - | -98 | . | -
COc1ccc(CN2CC[C@H]3C=CC[C@@H](C(=O)Nc4nccs4)[C@H]3C2=O)cc1OC | . | . | - | . | . | -
Cc1nc2nc(SCC(=O)NCc3ccccc3)nn2c(C)c1Cc1ccccc1Cl | - | - | - | - | - | -
